This is an account of results in PubChem BioAssay (NCI).

About 83,000 compounds went through this panel and 20% of them were active in at least one assay; those are over-represented in the sample as a whole.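 Growth was measured after 48 h exposure to one concentration of compound in 96-well plates. Values under 10 count as active.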 A number with no mark means an inactive call. Active and inactive are the calls of the source.

Holding throughout (assay): NCI-60 one-dose screen, 48 h (100 = growth as untreated, 0 = no growth, -100 = all killed)
What all share (conditions): 10 µM unless noted

Experiment [1] deals with SR leukemia.
Experiment [2] has as its system RPMI-8226 leukemia.
Experiment [3] deals with OVCAR-8 ovarian.
Experiment [4] deals with OVCAR-5 ovarian.
Experiment [5] concerns OVCAR-4 ovarian.
The subject of experiment [6] is SK-OV-3 ovarian.
For experiment [7], the system named is IGROV1 ovarian.
For experiment [8], the system named is OVCAR-3 ovarian.
The subject of experiment [9] is HS 578T breast.
In experiment [10] the test system is NCI/ADR-RES ovarian.
The subject of experiment [11] is T-47D breast.
Experiment [12] relates to BT-549 breast.
For experiment [13], the system named is MDA-MB-435 melanoma.
In experiment [14] the test system is SW-620 colon.
The test system of experiment [15] is MCF7 breast.
For experiment [16], the system named is HCT-116 colon.
Experiment [17] has as its system HCC-2998 colon.
Experiment [18] concerns KM12 colon.

On to `O=c1cc(-c2ccccc2)nc(SCc2nc3cc(Cl)c(Cl)cc3[nH]2)[nH]1`, for which the growth was 6.56% (active) in experiment [1]; 114% in experiment [2]; 104% in [3]; 95.2% in experiment [4]; 101% in [5]; 92.4% in [6]. For the same molecule, the growth is 101% in experiment [7]; 106% in [8]; 105% in [9]; 97% in experiment [10]; 79% in experiment [11]; 108% in [12]. Further, the growth is 105% in [13]; 104% in [14]; 92.5% in experiment [15]; 97.3% in [16]; 102% in experiment [17]; 96% in experiment [18].
For `Cc1ccc2nc(-c3ccc(C(=O)N/N=C/c4ccc([N+](=O)[O-])cc4)cc3)[nH]c2c1`, the growth is 92% in experiment [1]; 95.6% in [2]; 105% in [3]; 96.5% in experiment [4]; 107% in experiment [5]; 109% in experiment [6]. Besides, the growth in [7] was 91.3%; in experiment [8], 115%; in experiment [9], 105%; in experiment [10], 106%; in [11] it was 91.1%; in experiment [12] it was 106%. In addition, the growth in experiment [13] is 102%; in experiment [14], 106%; in [15] it was 88.3%; in [16] it was 103%; in experiment [17] it was 105%; in experiment [18], 97.6%.
On to `CCOC(=O)C1=C(CC(O)c2ccc(OC)cc2OC)NC(=O)NC1c1ccccc1` (stereo not drawn), for which the growth in experiment [1] is 75.9%; in [2], 99.2%; in experiment [3], 109%; in experiment [4], 88.7%; in experiment [5], 106%; in experiment [6] it was 114%. Further, the growth was 118% in experiment [7]; 109% in experiment [8]; 117% in experiment [9]; 107% in experiment [10]; 110% in experiment [11]; 102% in [12]. In addition, the growth in experiment [13] was 99.4%; in [14] it was 115%; in experiment [15] it was 120%; in experiment [16], 89.2%; in [17], 90.6%; in experiment [18] it was 115%.
As to `O=c1oc2c(cnc3ccccc32)cc1-c1cccc(Cl)c1`, the growth in experiment [1] was 93%; in experiment [2], 101%; in experiment [3], 109%; in experiment [4], 94%; in [5], 102%; in experiment [6] it was 105%. Besides, the growth in experiment [7] is 106%; in experiment [8] it was 112%; in experiment [9], 105%; in [10], 103%; in experiment [11], 107%; in experiment [12], 115%. For the same molecule, the growth in experiment [14] was 106%; in experiment [15], 99.2%; in experiment [16], 105%; in experiment [17] it was 109%; in [18], 110%.
As for `O=C(Nc1ncc(Cc2ccccc2)s1)c1sc2ccccc2c1Cl`, the growth in experiment [1] was 16%; in experiment [2] it was 28%; in experiment [3], 27.8%; in [4], 41.8%; in experiment [5] it was 68.1%; in experiment [6], 28.8%. Besides, the growth in [7] was 33.1%; in experiment [8], -30.6% (active); in experiment [9], 13.5%; in experiment [10] it was 16.1%; in experiment [11] it was 19.3%; in experiment [12], 62.3%. Also, the growth in [13] was -65.2% (active); in experiment [14], 20.4%; in experiment [15] it was 14.4%; in experiment [16], 24.8%; in experiment [17] it was 17.6%; in [18] it was 12.5%.
Regarding `CC(=O)N1N=C(c2ccc(Nc3nc(Nc4ccc(F)cc4)nc(Nc4ccc(F)cc4)n3)cc2)CC1c1ccc(N(C)C)cc1` (stereo not drawn), the growth is -4.86% (active) in experiment [1]; 4.52% (active) in experiment [2]; 27.6% in [3]; 78.4% in [4]; 62.2% in experiment [5]; 90.6% in experiment [6]. Also, the growth in experiment [7] is 48%; in experiment [8], 69.5%; in [9], 62.9%; in [10] it was 27.5%; in experiment [11], 25%; in [12], 63.9%. Also, the growth in experiment [13] is 6.22% (active); in experiment [14], 63.7%; in [15], 42.2%; in [16] it was 43.3%; in experiment [17], 67.5%; in experiment [18], 39.8%.
Turning to `Cc1ccc(-c2nc(SCC(=O)N3CCN(c4cc5c(cc4F)c(=O)c(C(=O)O)cn5C4CC4)CC3)nc(Cl)c2C#N)cc1`, the growth in [1] was 103%; in experiment [2] it was 104%; in experiment [3], 106%; in experiment [4] it was 96.4%; in experiment [5], 108%; in [6], 89.2%. Further, the growth in experiment [7] was 97.4%; in [8] it was 109%; in experiment [9], 104%; in experiment [10], 102%; in experiment [11] it was 91.1%; in experiment [12] it was 103%. In addition, the growth in [13] is 106%; in [14] it was 103%; in experiment [15], 94.9%; in experiment [16], 101%; in experiment [17], 98.8%; in experiment [18], 102%.
In the case of `COC(=O)/C(CCC=C(C)C)=C1\[C@@H](OC(C)=O)C[C@@]2(C)[C@H]1C/C(=N/O)[C@H]1[C@@]3(C)CC/C(=N\O)[C@@H](C)[C@@H]3CC[C@@]12C`, the growth is 66.2% in experiment [1]; 46.3% in [2]; 90.4% in experiment [3]; 135% in experiment [4]; 97.3% in experiment [5]; 107% in [6]. Besides, the growth in experiment [7] is 100%; in experiment [8], 93.8%; in experiment [9], 94.3%; in experiment [10] it was 102%; in experiment [11], 82.9%; in experiment [12] it was 95.5%. Also, the growth in experiment [13] is 98.6%; in [14], 106%; in [15], 55.1%; in [16], 101%; in experiment [17], 110%; in experiment [18] it was 103%.
